Assay outcomes (PubChem)
KB-3-1 tox – kills parental KB-3-1 adenocarcinoma cells; KB-3-1 viability, CellTiter-Glo ATP luminescence, 72 h; Potency, µM (series often up to 46.1 µM), hits mostly cytotoxic; 400,000 compounds, 1.4% hits; AID 1347075; further: nearly all actives have a fitted effect of over 60% in size
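Viability of parental KB-3-1 cells, measured by CellTiter-Glo luminescence, followed a 72 h incubation at 37 °C with pinned compounds in phenol-red-free DMEM containing 10% FBS.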
KB-V1 MDR tox – kills drug-selected multidrug resistant KB-V1 cells. KB-V1 MDR cells viability, CellTiter-Glo, 72 h. AID 1347076. Potency, µM (series often up to 46.1 µM), actives largely listed as cytotoxic. 400,000 compounds, 3.4% hits; further: nearly all actives have a fitted effect of over 60% in size
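In this primary screen, KB-V1 cells overexpressing P-gp are incubated with library compounds (lowest to highest concentration) for 72 h at 37 degrees C before a luminescent ATP viability read.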
TDP1 cell noCPT – qHTS for Inhibitors of human tyrosyl-DNA phosphodiesterase 1 (TDP1): qHTS in cells in absence of CPT. DT40 Tdp1-/- hTDP1 cells, no CPT, ATP luminescence, 48 h. Potency, µM (top dose mostly 46.2 µM), for the others: top-dose activity change, negative = growth inhibition, actives largely listed as inhibitors. 420,000 compounds, 15% hits; further: nearly all actives have a fitted effect of over 55% in size
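No-CPT arm: Tdp1-/-;hTDP1 DT40 cells (400/well) plus compounds, incubated ≥48 hr at 37 °C. Readout CellTiter-Glo luminescence.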
HT1080 IDH1KD tx – toxicity to HT-1080 IDH1 knockdown cells (counter line) | AID 686971 | HT-1080 IDH1 knockdown viability, ATP luminescence, 48 h | 360,000 compounds, 2% hits | Potency, µM (doses to about 46.1 µM), without a hit: at the highest dose activity, negative = toxicity, most hits filed as cytotoxic;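 further: 0% = DMSO wells and -100% = cell-free medium wells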
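IDH1KD HT-1080 cells, 750/well, RPMI + 5% FBS; compound pinned after 2 h settling; 48 h, 37 °C; CellTiter-Glo luminescence; % activity normalised to DMSO and no-cell wells; curves fitted, classed by r2 and efficacy.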
HT1080NT lethal – kills 2HG-producing HT-1080-NT fibrosarcoma cells | HT-1080-NT fibrosarcoma viability, CellTiter-Glo ATP luminescence, 48 h | Potency, µM (titrated, usually from 46.1 µM), for inactives: at the top dose activity, negative = less viability, most hits filed as cytotoxic | 360,000 compounds, 1.6% hits | AID 686970;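 further: NT is the 2HG producing partner of a matched IDH1 knockdown line; 0% = DMSO-treated cells and -100% = media-only wells without cells; nearly all actives have a fitted effect of over 55% in size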
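Read-out is CellTiter-Glo luminescence after 10 minutes at room temperature, following 48 hours' compound treatment of HT-1080-NT cells (750 cells/well, RPMI, 5% FBS, 37 degrees C).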
TDP1 cell CPT – growth inhibition of DT40 Tdp1-/-;hTDP1 cells with camptothecin (screen for TDP1 inhibitors). Potency, µM (doses to about 46.2 µM), for the others: at the highest dose activity change, negative = growth inhibition, actives largely listed as inhibitors. AID 686979. chicken DT40 Tdp1-/-;hTDP1 cells + 20 nM CPT, ATP luminescence, 48 h. 420,000 compounds, 12% hits; further: nearly all actives have a fitted effect of over 55% in size
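Chicken DT40 Tdp1-/- cells stably complemented with human TDP1 were seeded at 400 cells/well in medium containing 20 nM camptothecin, exposed to pin-transferred compounds, and grown at 37 °C for at least 48 hr. Viability was read as ATP luminescence.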
An asterisk follows results filed as active; i = inactive; ? = inconclusive; / = no result given; [ ] = remark or other dose. Only some compounds are listed: those with a hit (about 19% of all), similar ones and a draw of the others. The call rests on the fitted dose curve; in most records, active means well fitted curve in the direction sought with a large enough effect; inconclusive means small, poorly fitted or top-dose-only effect, or another doubt; inactive means no such curve, though single readings can be large; an effect the other way counts as inactive or inconclusive. Unless noted, on the % scale 0 is the no-effect control and ±100 the full control effect; potency means the concentration at half of the fitted maximal effect.

SMILES | KB-3-1 tox | KB-V1 MDR tox | TDP1 cell noCPT | HT1080 IDH1KD tx | HT1080NT lethal | TDP1 cell CPT
COCCNC(=O)c1c[nH]c2ccc(S(=O)(=O)Nc3ccccc3F)cc2c1=O | i | i | -1% | -13% | -12% | -21%
CC1CN(C(=O)c2ccccc2Oc2ccccc2)CC(C)O1 (stereo not drawn) | 21µM* | i | ? | 1% | -4% | -13%
COc1cccc(CNC(=O)CN(c2ccc(C(C)C)cc2)S(=O)(=O)c2c(C)n[nH]c2C)c1 | i | i | 23µM* | / | / | 16µM*
O=C(Nc1nc2ccc(Oc3ccccc3)cc2s1)c1cc([N+](=O)[O-])ccc1N1CCOCC1 | i | i | 13µM* | 0% | 2% | ?
O=C(COc1ccc(F)cc1)Nc1ccc2nc(SCC(=O)N3CCc4ccccc43)sc2c1 | i | i | 2.6µM* | / | / | 2.6µM*
CCc1nnc2c(N3CCN(c4cccc(C(F)(F)F)c4)CC3)nc3ccccc3n12 | i | ? | 21µM* | / | / | 21µM*
COc1cc(OC)c2ccc(=O)oc2c1C(CCN1CCCC1)c1ccc(N(C)C)cc1 (stereo not drawn) | i | i | ? | -5% | -2% | 9.2µM*
COc1ccc(C(O)c2nc(-c3cccc(F)c3)cs2)cc1 (stereo not drawn) | i | i | ? | -13% | -24% | 16µM*
COc1ccccc1/C=C\C(=O)OC[C@@H]1CCCN2CCCC[C@H]12 | / | / | 2%[9.04 µM] | / | / | 13%[9.04 µM]
Cc1cccc(Cc2cccc(C)c2O)c1O | i | i | ? | -15% | -16% | 5%
CCCc1nc2ccccc2n1C(CCSC)C(=O)NC(C)(C)C (stereo not drawn) | i | i | ? | 11% | -2% | -18%
O=c1[nH]c(-c2ccccn2)nc2sc(-c3ccccc3)cc12 | ? | ? | 2.1µM* | -30% | ? | 2.3µM*
COc1ccc(C(=O)COC(=O)CCN2C(=O)C3C4C=CC(C5CC45)C3C2=O)cc1 (stereo not drawn) | i | i | -10% | -8% | -7% | ?
COc1cccc(CN2CCc3nc(Nc4ccc5c(c4)OCCO5)ncc3C2)c1 | i | i | ? | / | / | ?
CCOC(=O)N1CCN(C2=C(NS(=O)(=O)c3ccc(C)cc3)C(=O)c3ccccc3C2=O)CC1 | i | ? | ? | ? | ? | 8.2µM*
CCn1cc(C(=O)NCc2ccco2)c(=O)c2cc(S(=O)(=O)N3CCCCCC3)ccc21 | 21µM* | i | ? | ? | 15µM* | 21µM*
COc1ccc2[nH]c(=O)c(CN(Cc3nnnn3Cc3ccco3)C3CCCCC3)cc2c1 | ? | i | 16µM* | 0% | 0% | ?
CCCCn1nnnc1C1(C)CCC(=O)N1Cc1cccc(F)c1 (stereo not drawn) | i | i | -3% | 21% | 19% | -2%
COc1ccc(OC)c(NC(=O)N2CCN(Cc3nc4ccc(C)cc4o3)CC2)c1 | i | i | -2% | / | / | ?
Cc1cc(C)c(S(=O)(=O)N2CCN(C(=O)c3ccc4c(c3)OCO4)CC2)c(C)c1 | i | ? | ? | -21% | -28% | -20%
Cc1cc(C)n2ncc(C(=O)NC(C)C)c2n1 | i | i | / | / | / | /
O=C(CCC(=O)c1ccc(F)cc1)Nc1ccc(Cl)cc1 | i | i | -15% | / | / | 2%
COCCSc1nnc(NC(=O)Cc2cccs2)s1 | i | i | ? | 1% | 2% | -2%
COc1cc(NC(=O)c2ccccc2)c(OC)cc1NC(=O)CN1CCCCC1 | i | i | 20µM* | -1% | -3% | ?
CC(C)C[C@@H](CN1CCC[C@@H]1CN1C(=S)NC[C@@H]1Cc1ccc(O)cc1)N1C[C@H](Cc2ccc(O)cc2)N(CCc2ccccc2)C1=S | i | ? | 21µM* | ? | 26µM* | ?
SMILES | KB-3-1 tox | KB-V1 MDR tox | TDP1 cell noCPT | HT1080 IDH1KD tx | HT1080NT lethal | TDP1 cell CPT
COc1ccc2ncc3c(-c4ccc(C)c(C)c4)nn(CC(=O)Nc4ccccc4)c3c2c1 | i | ? | 18µM* | / | / | 15µM*
C=CCOC(=O)c1[nH]c2c(c1C)C(=O)CC(c1cc(OC)c(OC)c(OC)c1)C2 (stereo not drawn) | ? | i | 7.3µM* | -13% | -2% | 21µM*
COc1ccccc1N(C(=O)c1snc(C(N)=O)c1N)C(C(=O)NCCC(C)C)c1ccco1 (stereo not drawn) | i | i | -29% | -28% | 6% | ?
COc1ccccc1CN(C)C(=O)C(c1ccccc1)c1ccccc1 | ? | 21µM* | 13µM* | 16µM* | ? | 16µM*
Cc1ccc(-n2nc(-c3ccccc3)c3cnc4cc5c(cc4c32)OCO5)cc1C | i | i | -20% | / | / | -10%
CCc1nc2ccc(C(=O)NCCCN3CCCC3=O)cn2c1N(C)CCC(C)C | i | i | ? | 13% | -2% | ?
c1ccc(Cn2nnnc2C(c2cccnc2)N2CCN(C3CCCCC3)CC2)cc1 (stereo not drawn) | i | ? | -25% | 19% | 18% | -8%
CN(c1ccccc1)S(=O)(=O)c1ccc(Cl)c(C(=O)NCc2ccccc2CN2CCCC2)c1 | i | i | 23µM* | -7% | -9% | ?
CC(=O)Nc1ccc(C(=O)OCc2ccc(Br)cc2)cc1 | i | 18µM* | -25% | 0% | -6% | 5%
COc1ccc(Cl)cc1NC(=O)CCc1nnc2ccc(N3CCC4(CC3)OCCO4)nn12 | i | i | -29% | -2% | -13% | -8%
OCC[C@H]1C[C@H](O)[C@@H](O)[C@@]2(Cc3ccccc3O2)O1 | i | i | -1% | 16% | 20% | -3%
Cc1ccc(CNC(=O)CCCn2nc(C)n3c(cc4sccc43)c2=O)cc1 | / | / | -18% | / | / | -18%
Cc1cccc(-c2nc(N3CCN(c4ccc(F)cc4)CC3)c3ccccc3n2)c1 | i | i | ? | / | / | ?
CCC(=O)NC(=S)Nc1cccc(Cl)c1N1CCCCC1 | ? | i | 11µM* | 5.6µM* | 4.5µM* | 11µM*
O=C(c1ccc([N+](=O)[O-])o1)N1CCN(c2nc3c(Cl)cccc3s2)CC1 | ? | ? | 13µM* | -10% | -1% | 21µM*
Cc1ccc(C(=O)N2c3ccccc3CC2C)o1 (stereo not drawn) | i | ? | -29% | -21% | -20% | ?
CC(C)CC(NC(N)=O)C(=O)OCC(=O)Nc1ccc(OC(F)F)cc1 (stereo not drawn) | i | i | ? | 13% | 5% | 23µM*
COc1cccc(Cn2c(CNC(=O)C(C)C)nc3cccnc32)c1 | / | / | 13% | / | / | -10%
OC(c1ccccc1)(c1ccccc1)C1CCN(CCCOc2ccc3c(c2)CCCC3)CC1 | ? | 21µM* | 5.2µM* | 13µM* | 15µM* | 4.1µM*
